Reference: the antibiotic and cytotoxicity screens of Wong et al. (2023)
Out of some 39,000 compounds screened, about 1,500 (3.8%) were called active. This is one part of a sample in which actives are shown more often than they occur.

The compounds below were run on HSkMC (human skeletal muscle cells) (assay: cytotoxicity call (relative viability < 0.9)). Conditions: 10 µM.

| Structure (SMILES) | cytotoxicity call |
| --- | --- |
| C[C@H]1CCCCO[C@H](CN(C)Cc2ccc(C(F)(F)F)cc2)[C@@H](C)CN([C@@H](C)CO)C(=O)c2cc(NC(=O)Nc3ccccc3)ccc2O1 | active |
| COc1ccc(S(=O)(=O)N(C)C[C@H]2Oc3ccc(NS(=O)(=O)c4ccc(F)cc4)cc3CC(=O)N([C@@H](C)CO)C[C@@H]2C)cc1 | inactive |
| C[C@H]1CN([C@@H](C)CO)C(=O)Cc2cc(NS(=O)(=O)c3ccccc3)ccc2O[C@@H]1CN(C)Cc1ccc(-c2ccccc2)cc1 | active |
| CC1(C)CN(C(=O)Cn2nccn2)C[C@]1(C)O | inactive |
| COc1cc2c(Oc3ccc(NC(=O)C4(C(=O)Nc5ccc(F)cc5)CC4)cc3F)ccnc2cc1OCCCN1CCOCC1 | active |
| CC12CCC3c4ccc(O)cc4CCC3C1CCC2O (stereo not drawn) | inactive |
| CO[C@H](CN(C)S(=O)(=O)c1cccc(Cl)c1)[C@H](C)CN([C@H](C)CO)S(=O)(=O)c1ccc(Cl)cc1 | inactive |
| C[C@H]1CN([C@@H](C)CO)C(=O)c2cccc(NC(=O)c3ccncc3)c2O[C@H]1CN(C)Cc1ccc(Oc2ccccc2)cc1 | inactive |
| C[C@@H]1CCCCO[C@@H](CN(C)CC2CCCCC2)[C@H](C)CN([C@H](C)CO)C(=O)c2cc(NC(=O)Nc3ccc(F)cc3)ccc2O1 | inactive |
| Cc1ccc(S(=O)(=O)Nc2ccc3c(c2)C(=O)N([C@@H](C)CO)C[C@@H](C)[C@H](CN(C)Cc2ccc(Oc4ccccc4)cc2)O3)cc1 | inactive |
| CC1(C)C=Cc2c(nc3ccccc3c2NCc2ccccc2)C1 | inactive |
| COc1ccc(CN(C)C[C@H]2OCCCC[C@H](C)Oc3ccc(NC(=O)Nc4ccc(C(F)(F)F)cc4)cc3C(=O)N([C@@H](C)CO)C[C@H]2C)cc1 | active |
| CCOc1ccc(C(=O)Nc2ccc(N3CCN(C(=O)c4cccs4)CC3)c(Cl)c2)cc1Br | inactive |
| CCOc1ccn(-c2ccc(F)cc2)c(=O)c1C(=O)Nc1ccc(Oc2ccnc(N)c2Cl)c(F)c1 | inactive |
| Cc1ccc(S(=O)(=O)Nc2ccc3c(c2)CC(=O)N([C@H](C)CO)C[C@@H](C)[C@H](CN(C)Cc2ccc(Oc4ccccc4)cc2)O3)cc1 | active |
| C[C@H]1CN([C@@H](C)CO)S(=O)(=O)c2ccc(C#Cc3ccncc3)cc2O[C@@H]1CN(C)C(=O)Nc1ccc2c(c1)OCO2 | inactive |
| C[C@@H]1CN([C@H](C)CO)S(=O)(=O)c2ccc(C#CCN(C)C)cc2O[C@@H]1CN(C)Cc1ccccc1F | inactive |
| COc1ccc(C#Cc2cnc3c(c2)C(=O)N([C@@H](C)CO)C[C@@H](C)[C@H](CN(C)CC2CCOCC2)O3)cc1 | inactive |
| Cc1noc(C)c1S(=O)(=O)N(C)C[C@@H]1Oc2ccc(NC(=O)C3CC3)cc2CC(=O)N([C@H](C)CO)C[C@@H]1C | inactive |
| COC(=O)C1=C(C#N)NC(C)=C(C(=O)OC(C)C)C1c1cccc([N+](=O)[O-])c1 (stereo not drawn) | inactive |
| C[C@@H]1CN([C@H](C)CO)C(=O)c2cc(NS(=O)(=O)c3ccccc3)ccc2O[C@@H](C)CCCCO[C@@H]1CN(C)Cc1ccc2c(c1)OCO2 | inactive |
| CCCC(=O)Nc1nc2[nH]c(C)cc(=O)n2n1 | inactive |
| C[C@@H]1CN([C@H](C)CO)C(=O)c2cc(NS(=O)(=O)c3ccc(Cl)cc3)ccc2O[C@H]1CN(C)Cc1ccc(Cl)c(Cl)c1 | inactive |
| COc1cc(-c2cc(=O)c3c(s2)N(Cc2ccco2)[C@@H](c2ccc(O)c(OC)c2)CC3=O)ccc1O | inactive |
| COc1ccc(C#Cc2ccc([C@H]3[C@@H](CO)N4CCCCN(S(=O)(=O)c5cn(C)cn5)C[C@H]34)cc2)cc1 | active |
| C[C@H]1CN([C@@H](C)CO)C(=O)c2cccc(NS(=O)(=O)c3ccc(F)cc3)c2O[C@@H]1CN(C)S(=O)(=O)c1cn(C)cn1 | inactive |
| C[C@H]1CN([C@@H](C)CO)C(=O)Cc2cc(NC(=O)Nc3ccc(C(F)(F)F)cc3)ccc2O[C@@H]1CN(C)C(=O)Nc1ccc(C(F)(F)F)cc1 | inactive |
